Data from PubChem BioAssay (EPA / NIEHS).
Calls of active or inactive are those of the source. Rule for the calls: active = hit-call score of the fitted dose curve at least 0.9, where 1 is the maximum; inactive = score below 0.9.

Tests used:
[1] = read-out: Thrombomodulin, THBD (gene 7056); experiment: BSK_CASM3C_Thrombomodulin: BioMAP Diversity Plus: CASM3C Assay for Thrombomodulin Biomarker Activity (AID 2283051); conditions: primary human coronary artery smooth muscle cells; actives raise or lower the signal;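 note: thrombomodulin protein level measured by ELISA 24 h after dosing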
[2] = read-out: Tissue Factor, F3 (gene 2152); experiment: BSK_CASM3C_TissueFactor: BioMAP Diversity Plus: CASM3C Assay for Tissue Factor Biomarker Activity (AID 2283052); conditions: primary human coronary artery smooth muscle cells; actives raise or lower the signal;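 note: cell surface tissue factor protein level read by ELISA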
[3] = read-out: Interferon-gamma inducible Protein 10 (IP10), CXCL10 (gene 3627); experiment: BSK_hDFCGF_IP10: BioMAP Diversity Plus: hDFCGF Assay for Interferon-gamma inducible Protein 10 (IP10) Biomarker Activity (AID 2283053); conditions: primary human foreskin fibroblasts; actives raise or lower the signal
Method in brief: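 Primary human foreskin fibroblasts exposed to chemicals for 24 h. IP-10 measured by ELISA; changes fitted bidirectionally against DMSO baseline.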

[4] = read-out: Urokinase-type plasminogen activator receptor (uPAR), PLAUR (gene 5329); experiment: BSK_CASM3C_uPAR: BioMAP Diversity Plus: CASM3C Assay for Urokinase-type plasminogen activator receptor (uPAR) Biomarker Activity (AID 2283054); conditions: primary human coronary artery smooth muscle cells; actives raise or lower the signal;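 note: cell-surface uPAR protein level quantified by ELISA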
[5] = read-out: Vascular cell adhesion molecule 1 (VCAM1), VCAM1 (gene 7412); experiment: BSK_CASM3C_VCAM1: BioMAP Diversity Plus: CASM3C Assay for Vascular cell adhesion molecule 1 (VCAM1) Biomarker Activity (AID 2283055); conditions: primary human coronary artery smooth muscle cells; actives raise or lower the signal;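 note: VCAM-1 protein level quantified by ELISA on the cells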
[6] = read-out: Collagen III, COL3A1 (gene 1281); experiment: BSK_hDFCGF_CollagenIII: BioMAP Diversity Plus: hDFCGF Assay for Collagen III Biomarker Activity (AID 2283056); conditions: primary human foreskin fibroblasts; actives raise or lower the signal
Method in brief: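 Human foreskin primary fibroblasts were exposed to test chemicals for 24 h, after which collagen III was quantified by ELISA. Activity was fitted bidirectionally against DMSO as negative control and baseline.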

[7] = read-out: Epidermal growth factor receptor (EGFR), EGFR (gene 1956); experiment: BSK_hDFCGF_EGFR: BioMAP Diversity Plus: hDFCGF Assay for Epidermal growth factor receptor (EGFR) Biomarker Activity (AID 2283057); conditions: primary human foreskin fibroblasts; actives raise or lower the signal
Method in brief: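 Primary human foreskin fibroblasts (hDFCGF system), sampled 24 h after dosing; EGFR quantified by ELISA. Bidirectional fit relative to DMSO baseline; SRB total-protein staining in parallel cultures for cytotoxicity.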

[8] = read-out: Interleukin-8 (IL8), CXCL8 (gene 3576); experiment: BSK_hDFCGF_IL8: BioMAP Diversity Plus: hDFCGF Assay for Interleukin-8 (IL8) Biomarker Activity (AID 2283058); conditions: primary human foreskin fibroblasts; actives raise or lower the signal
Method in brief: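 hDFCGF human dermal fibroblasts; 24 h chemical exposure; IL-8 by ELISA; bidirectional curve fit vs DMSO baseline; gain or loss of signal scored.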

[9] = BSK_hDFCGF_Proliferation: Cell Proliferation Assessment in the BioMAP Diversity Plus: hDFCGF Assay (AID 2283059); conditions: primary human foreskin fibroblasts;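 note: curves fitted for both rise and fall of signal versus DMSO baseline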
Method in brief: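 Primary human foreskin fibroblasts, sub-confluent; […]; 10% TCA fix, 0.1% SRB stain, A560 total protein. Gain/loss fitted bidirectionally vs DMSO control.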

[10] = read-out: Macrophage colony-stimulating factor (MCSF), CSF1 (gene 1435); experiment: BSK_hDFCGF_MCSF: BioMAP Diversity Plus: hDFCGF Assay for Macrophage colony-stimulating factor (MCSF) Biomarker Activity (AID 2283060); conditions: primary human foreskin fibroblasts; actives raise or lower the signal
Method in brief: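 Human foreskin primary fibroblasts were treated with test chemical for 24 h, and M-CSF was then measured by ELISA. Data were fitted bidirectionally against DMSO as the negative control and activity baseline.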

[11] = BSK_hDFCGF_SRB: Viability Assessment in the BioMAP Diversity Plus: hDFCGF Assay (AID 2283061); conditions: primary human foreskin fibroblasts;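 note: cells exposed to compound for 24 h before the read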
Method in brief: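 Human foreskin primary fibroblasts were treated with compound and assessed 24 h after dosing. Total protein was measured by sulforhodamine B staining (0.1% SRB after 10% TCA fixation, 560 nm read) as a cytotoxicity marker, with bidirectional fitting against DMSO baseline.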

[12] = read-out: TIMP metallopeptidase inhibitor 1 (TIMP1), TIMP1 (gene 7076); experiment: BSK_hDFCGF_TIMP1: BioMAP Diversity Plus: hDFCGF Assay for TIMP metallopeptidase inhibitor 1 (TIMP1) Biomarker Activity (AID 2283062); conditions: primary human foreskin fibroblasts; actives raise or lower the signal
Method in brief: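 Primary human foreskin fibroblasts in the hDFCGF system were dosed with compound for 24 h, then TIMP-1 was measured by ELISA. Activity was fitted bidirectionally relative to DMSO control; parallel SRB staining assessed cytotoxicity.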

[13] = read-out: Matrix Metallopeptidase 1 (MMP1), MMP1 (gene 4312); experiment: BSK_hDFCGF_MMP1: BioMAP Diversity Plus: hDFCGF Assay for Matrix Metallopeptidase 1 (MMP1) Biomarker Activity (AID 2283064); conditions: primary human foreskin fibroblasts; actives raise or lower the signal
Method in brief: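 Primary human foreskin fibroblasts exposed to chemicals for 24 h; MMP1 measured by ELISA. Cytotoxicity tracked by SRB staining in parallel cultures; bidirectional fit relative to DMSO.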

[14] = read-out: Vascular cell adhesion molecule 1 (VCAM1), VCAM1 (gene 7412); experiment: BSK_hDFCGF_VCAM1: BioMAP Diversity Plus: hDFCGF Assay for Vascular cell adhesion molecule 1 (VCAM1) Biomarker Activity (AID 2283065); conditions: primary human foreskin fibroblasts; actives raise or lower the signal;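 for AC50: VCAM-1 protein level quantified by ELISA after 24 h chemical exposure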
Method in brief: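 Primary human foreskin fibroblasts (hDFCGF system) were dosed with chemical and VCAM-1 was measured by ELISA 24 h later. Bidirectional curve fitting used DMSO as negative control and activity baseline.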

[15] = read-out: Plasminogen activator inhibitor-1 (PAI1), SERPINE1 (gene 5054); experiment: BSK_hDFCGF_PAI1: BioMAP Diversity Plus: hDFCGF Assay for Plasminogen activator inhibitor-1 (PAI1) Biomarker Activity (AID 2283066); conditions: primary human foreskin fibroblasts; actives raise or lower the signal
Method in brief: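 Human foreskin fibroblast primary cells, 24 h chemical exposure; PAI-1 measured by ELISA. Bidirectional fitting relative to DMSO; parallel cultures stained with SRB for total protein to flag overt cytotoxicity.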

[16] = read-out: Intercellular Adhesion Molecule 1 (ICAM1), ICAM1 (gene 3383); experiment: BSK_KF3CT_ICAM1: BioMAP Diversity Plus: KF3CT Assay for Intercellular Adhesion Molecule 1 (ICAM1) Biomarker Activity (AID 2283067); conditions: primary human keratinocytes with fibroblasts; actives raise or lower the signal
Method in brief: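 Human keratinocyte plus foreskin fibroblast primary co-culture was exposed to chemical for 24 h. ICAM-1 was then quantified by ELISA, and the data were fit bidirectionally against DMSO as the negative control and baseline.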

[17] = read-out: Interferon-gamma inducible Protein 10 (IP10), CXCL10 (gene 3627); experiment: BSK_KF3CT_IP10: BioMAP Diversity Plus: KF3CT Assay for Interferon-gamma inducible Protein 10 (IP10) Biomarker Activity (AID 2283068); conditions: primary human keratinocytes with fibroblasts; actives raise or lower the signal
Method in brief: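 In a primary skin co-culture of keratinocytes and fibroblasts, IP-10 is quantified by ELISA at 24 h after dosing. SRB staining of parallel wells monitors overt toxicity. Curves are fitted both directions against DMSO.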

[18] = BSK_KF3CT_SRB: Viability Assessment in the BioMAP Diversity Plus: KF3CT Assay (AID 2283069); conditions: primary human keratinocytes with fibroblasts;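 note: fitted for both signal gain and loss against DMSO baseline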
Method in brief: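 Human keratinocyte and foreskin fibroblast co-culture exposed to chemical for 24 h. Total protein measured in parallel cultures by 0.1% sulforhodamine B staining after 10% TCA fixation, read at 560 nm; bidirectional fit relative to DMSO.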

[19] = read-out: Interleukin-1 alpha (IL1a), IL1A (gene 3552); experiment: BSK_KF3CT_IL1a: BioMAP Diversity Plus: KF3CT Assay for Interleukin-1 alpha (IL1a) Biomarker Activity (AID 2283070); conditions: primary human keratinocytes with fibroblasts; actives raise or lower the signal
Method in brief: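 Primary human keratinocyte plus foreskin fibroblast co-culture, dosed and measured at 24 h in 96-well plates. IL-1a level quantified by ELISA; bidirectional fit relative to DMSO.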

[20] = read-out: Monokine induced gamma interferon (MIG), CXCL9 (gene 4283); experiment: BSK_hDFCGF_MIG: BioMAP Diversity Plus: hDFCGF Assay for Monokine induced gamma interferon (MIG) Biomarker Activity (AID 2283063); conditions: primary human foreskin fibroblasts; actives raise or lower the signal
Method in brief: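 ELISA read-out of MIG from primary human dermal fibroblasts 24 h post-dosing. Gain or loss of signal fitted bidirectionally, DMSO as baseline.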

Measured: AC50

COCC(=O)N(c1c(C)cccc1C)C(C)C(=O)OC (centres undefined)
not listed: [20]
inactive: all other assays above

CC1(C)CCC(=Cc2ccc(Cl)cc2)C1(O)Cn1cncn1 (centres undefined)
active: [9] 1.31 µM
inactive: all other assays above

Cc1nc(N(C)C)nc(OC(=O)N(C)C)c1C
active: [11] 29.8 µM
inactive: all other assays above

COc1ccc(-c2ccccc2)cc1NNC(=O)OC(C)C
inactive: all assays above

OC(c1ccc(Cl)cc1)(c1ccc(Cl)cc1)C(Cl)(Cl)Cl
active: [1] 33.1 µM | [3] 9.87 µM | [4] 32.9 µM | [5] 27.2 µM | [6] 10.3 µM | [8] 11 µM | [9] 10 µM | [10] 8.17 µM | [11] 10.5 µM | [12] 11.4 µM | [20] 10.1 µM | [13] 11 µM | [14] 8.87 µM | [15] 11 µM | [16] 11.6 µM | [17] 9.49 µM | [18] 6.45 µM | [19] 8.05 µM
inactive: [2] | [7]

CC(C)Nc1nc(Cl)nc(NC(C)C)n1
active: [4] 13.6 µM
inactive: all other assays above

C=C(C)CN(CC)c1c([N+](=O)[O-])cc(C(F)(F)F)cc1[N+](=O)[O-]
active: [3] 20 µM | [9] 19.5 µM | [13] 3.92 µM | [17] 14.9 µM
inactive: all other assays above

O=C(Nc1ccccc1-c1ccc(Cl)cc1)c1cccnc1Cl
active: [17] 0.128 µM
inactive: all other assays above

O=C1C2CC=CCC2C(=O)N1SC(Cl)(Cl)Cl (centres undefined)
active: [1] 4.74 µM | [3] 6.95 µM | [4] 32.2 µM | [5] 22.5 µM | [6] 6.44 µM | [7] 5.78 µM | [8] 12.1 µM | [9] 1.85 µM | [10] 6.29 µM | [11] 6.26 µM | [20] 7.37 µM | [13] 10.7 µM | [14] 5.37 µM | [15] 7.58 µM | [16] 9.86 µM | [17] 10.3 µM | [18] 5.79 µM
inactive: [2] | [12]

COCc1cnc(C2=NC(C)(C(C)C)C(=O)N2)c(C(=O)O)c1 (centres undefined)
active: [17] 12.3 µM
not listed: [20]
inactive: all other assays above

CC(C)N1C(=O)N(c2ccccc2)CSC1=NC(C)(C)C
active: [1] 27.3 µM | [3] 15.7 µM | [6] 26.7 µM | [9] 32 µM | [11] 32.7 µM | [14] 32.1 µM | [17] 33.2 µM | [18] 30.8 µM | [19] 26.3 µM
not listed: [20]
inactive: all other assays above

COP(=S)(OC)SCn1nnc2ccccc2c1=O
active: [9] 26.2 µM
not listed: [20]
inactive: all other assays above

O=C(O)c1c(Cl)ccc2cc(Cl)cnc12
not listed: [20]
inactive: all other assays above
